Laboratory results as given in PubChem BioAssay AID1159580 (chemical genetic matrix, 2015).
The campaign covered roughly 5,500 compounds. About 2,000 (36%) were called active. Inconclusive results (about 18%) are left out. No stated cut-off is given here; in the data, active means normalized growth mostly below about 0.91 (no sharp cut-off); inconclusive means no clear call, values can overlap the other calls; inactive means mostly above about 0.92. The list shows a part of the results.

Experiment: chemical genetic growth profiling, strain panel (AID 1159580);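 further: tested at 20 µM; growth read once vehicle control cultures reached saturation at 30 °C; 1 = growth at the plate median or of vehicle wells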
Details: S. cerevisiae deletion strains, growth OD
[1] = locus YAR019C, strain CDC15, stronger effect = lower value
[2] = locus YBL105C, strain PKC1, stronger effect = lower value
[3] = locus YBR135W, strain CKS1, stronger effect = lower value
[4] = locus YBR136W, strain MEC1, stronger effect = lower value
[5] = locus YBR160W, strain CDC28, stronger effect = lower value
[6] = locus YDL017W, strain CDC7, stronger effect = lower value
[7] = locus YDL028C, strain MPS1, stronger effect = lower value
[8] = locus YDL101C, strain DUN1, stronger effect = lower value
[9] = locus YDL108W, strain KIN28, stronger effect = lower value
[10] = locus YDL132W, strain cdc53, stronger effect = lower value
[11] = locus YDL214C, strain PRR2, stronger effect = lower value
[12] = locus YDR052C, strain DBF4, stronger effect = lower value
[13] = locus YDR054C, strain cdc34, stronger effect = lower value
[14] = locus YDR226W, strain ADK1, stronger effect = lower value
[15] = locus YDR477W, strain SNF1, stronger effect = lower value
[16] = locus YER123W, strain YCK3, stronger effect = lower value
[17] = locus YER133W, strain GLC7, stronger effect = lower value
[18] = locus YFL009W, strain cdc4, stronger effect = lower value
[19] = locus YFL029C, strain CAK1, stronger effect = lower value
[20] = locus YFR003C, strain YPI1, stronger effect = lower value
[21] = locus YFR019W, strain FAB1, stronger effect = lower value
[22] = locus YFR028C, strain CDC14, stronger effect = lower value
[23] = locus YGR040W, strain KSS1, stronger effect = lower value
[24] = locus YGR052W, strain FMP48, stronger effect = lower value
[25] = locus YGR092W, strain DBF2, stronger effect = lower value
[26] = locus YHR030C, strain SLT2, stronger effect = lower value
[27] = locus YHR079C, strain IRE1, stronger effect = lower value
[28] = locus YHR082C, strain KSP1, stronger effect = lower value
[29] = locus YHR205W, strain SCH9, stronger effect = lower value
[30] = locus YIL147C, strain SLN1, stronger effect = lower value
[31] = locus YJL095W, strain BCK1, stronger effect = lower value
[32] = locus YJL128C, strain PBS2, stronger effect = lower value
[33] = locus YJL157C, strain FAR1, stronger effect = lower value
[34] = locus YJR016C, strain ILV3, stronger effect = lower value
[35] = locus YJR066W, strain TOR1 (second series), stronger effect = lower value
[36] = locus YJR066W, strain TOR1, stronger effect = lower value
[37] = locus YKL048C, strain ELM1, stronger effect = lower value
[38] = locus YKL067W, strain YNK1, stronger effect = lower value
[39] = locus YKL101W, strain HSL1, stronger effect = lower value
[40] = locus YKL193C, strain SDS22, stronger effect = lower value
[41] = locus YKL203C, strain TOR2, stronger effect = lower value
[42] = locus YLR113W, strain HOG1, stronger effect = lower value
[43] = locus YLR133W, strain CKI1, stronger effect = lower value
[44] = locus YLR403W, strain SFP1, stronger effect = lower value
[45] = locus YML070W, strain DAK1, stronger effect = lower value
[46] = locus YMR001C, strain CDC5, stronger effect = lower value
[47] = locus YMR205C, strain PFK2 (second series), stronger effect = lower value
[48] = locus YMR277W, strain FCP1, stronger effect = lower value
[49] = locus YNL006W, strain LST8, stronger effect = lower value
[50] = locus YNL020C, strain ARK1, stronger effect = lower value
[51] = locus YNL161W, strain CBK1, stronger effect = lower value
[52] = locus YNL183C, strain NPR1, stronger effect = lower value
[53] = locus YNL207W, strain RIO2, stronger effect = lower value
[54] = locus YNL222W, strain SSU72, stronger effect = lower value
[55] = locus YNL307C, strain MCK1 (second series), stronger effect = lower value
[56] = locus YOL078W, strain AVO1, stronger effect = lower value
[57] = locus YOL136C, strain PFK27, stronger effect = lower value
[58] = locus YOR061W, strain CKA2, stronger effect = lower value
[59] = locus YOR119C, strain RIO1, stronger effect = lower value
[60] = locus YOR231W, strain MKK1, stronger effect = lower value
[61] = locus YOR329C, strain SCD5, stronger effect = lower value
[62] = locus YPL031C, strain PHO85, stronger effect = lower value
[63] = locus YPL153C, strain RAD53, stronger effect = lower value
[64] = locus YPL204W, strain HRR25, stronger effect = lower value
[65] = locus YPL209C, strain IPL1, stronger effect = lower value
[66] = locus YPL256C, strain CLN2, stronger effect = lower value
[67] = locus YPR025C, strain CCL1, stronger effect = lower value
[68] = locus YPR106W, strain ISR1, stronger effect = lower value
[69] = locus YPR111W, strain DBF20, stronger effect = lower value
[70] = strain NNK1, stronger effect = lower value
[71] = strain TSCII, stronger effect = lower value

Measured: normalized growth

Cc1c(NCN2C(=O)CCC2=O)cc2c(c1[N+](=O)[O-])C(C)(C)CC2(C)C
inactive: [1] 0.963 | [2] 0.962 | [3] 0.967 | [4] 0.959 | [5] 0.967 | [6] 0.961 | [7] 0.962 | [8] 0.942 | [9] 0.965 | [10] 0.948 | [11] 0.925 | [12] 0.956 | [13] 0.958 | [14] 0.955 | [15] 0.913 | [16] 0.9 | [17] 0.879 | [18] 0.957 | [19] 0.95 | [20] 0.961 | [21] 0.952 | [22] 0.956 | [23] 0.912 | [24] 0.933 | [25] 0.931 | [26] 0.909 | [27] 0.894 | [28] 0.993 | [29] 0.904 | [30] 0.963 | [31] 0.839 | [32] 0.901 | [33] 0.92 | [34] 0.96 | [35] 0.861 | [36] 1.03 | [37] 0.928 | [38] 0.929 | [39] 0.922 | [40] 0.95 | [41] 0.978 | [43] 0.944 | [44] 0.921 | [45] 0.911 | [46] 0.956 | [47] 0.927 | [48] 0.96 | [49] 0.954 | [50] 0.932 | [51] 0.95 | [52] 0.977 | [53] 0.965 | [54] 0.959 | [55] 0.94 | [56] 0.952 | [57] 0.914 | [58] 0.945 | [59] 0.951 | [60] 0.943 | [61] 0.961 | [62] 0.899 | [63] 0.905 | [64] 0.891 | [65] 0.957 | [66] 0.87 | [67] 0.952 | [68] 0.949 | [69] 0.943 | [70] 0.937 | [71] 0.953
active: [42] 0.861

N#CC(C#N)=NNc1ccc(-n2ccc(C(F)(F)F)n2)cc1
active: [1] 0.871 | [2] 0.899 | [3] 0.893 | [8] 0.88 | [10] 0.76 | [11] 0.348 | [12] 0.876 | [13] 0.607 | [15] 0.368 | [16] 0.208 | [17] 0.422 | [18] 0.876 | [19] 0.853 | [21] 0.199 | [23] 0.48 | [24] 0.31 | [25] 0.176 | [26] 0.131 | [27] 0.175 | [28] 0.271 | [31] 0.204 | [33] 0.329 | [34] 0.895 | [35] 0.225 | [36] 0.201 | [37] 0.321 | [38] 0.403 | [39] 0.349 | [40] 0.875 | [41] 0.283 | [42] 0.207 | [43] 0.383 | [44] 0.448 | [45] 0.229 | [46] 0.883 | [47] 0.433 | [48] 0.865 | [50] 0.349 | [51] 0.884 | [52] 0.292 | [53] 0.875 | [54] 0.861 | [55] 0.379 | [56] 0.739 | [57] 0.202 | [58] 0.568 | [59] 0.419 | [60] 0.156 | [62] 0.273 | [63] 0.157 | [64] 0.183 | [65] 0.897 | [66] 0.178 | [67] 0.89 | [70] 0.866 | [71] 0.861
inactive: [4] 0.905 | [5] 0.902 | [6] 0.926 | [7] 0.923 | [9] 0.907 | [14] 0.917 | [20] 0.927 | [22] 0.899 | [29] 0.595 | [30] 0.928 | [32] 0.915 | [49] 0.914 | [61] 0.924 | [68] 0.902 | [69] 0.878
